Assay results published in PubChem BioAssay (Tox21).
Results filed as inconclusive are left out. The source made the active and inactive calls. Unless noted, calls follow the shape of the dose curve; as a rule, active = well fitted curve in the direction sought with a large enough effect in the repeat runs; inconclusive = weak or mixed curves; inactive = no such curve, though single readings can be large; an effect the other way counts as inactive or inconclusive.

What was measured:
[1] = qHTS RealTime-Glo MT Cell Viability Assay in HEK293 cells - 0 hour (AID 1224880); also: top concentration of the series differs between compounds; nearly all actives have a fitted effect of over 45% in size
Outline: (§1)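 Kinetic, non-lysing viability readout. Seed HEK293 (600/well) with reagent, incubate 5 h at 37 C/5% CO2, pin 23 nL compound in DMSO, incubate at 37 C, read luminescence at 0, 8, 16, 24, 32, 40 h.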

[2] = A CellTox Green Cytotoxicity Assay to monitor cytotoxicity in HEK293 cells - 32 hour (AID 1224881); also: nearly all actives have a fitted effect of over 40% in size
Outline: (§2)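 Real-time, in one plate: 600 HEK293 cells/well with dead-cell DNA dye, pinned compound after 5 h, 37 C incubation over 40 h; viable cells give no appreciable fluorescence.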

[3] = A CellTox Green Cytotoxicity Assay to monitor cytotoxicity in HepG2 cells - 0 hour (AID 1224882); also: nearly all actives have a fitted effect of over 35% in size
Outline: (§3)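 Cytotoxicity was tracked as dead-cell DNA fluorescence in HepG2 cells treated with test compounds at 37 C; each time-point value comes from one kinetic series spanning 0, 8, 16, 24, 32 and 40 h.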

[4] = A CellTox Green Cytotoxicity Assay to monitor cytotoxicity in HepG2 cells - 32 hour (AID 1224883); also: nearly all actives have a fitted effect of over 50% in size
Outline: as §3

[5] = A CellTox Green Cytotoxicity Assay to monitor cytotoxicity in HEK293 cells - 8 hour (AID 1224884); also: nearly all actives have a fitted effect of over 35% in size
Outline: as §2

[6] = qHTS RealTime-Glo MT Cell Viability Assay in HepG2 cells - 16 hour (AID 1224885); also: nearly all actives have a fitted effect of over 50% in size
Outline: (§4)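 Cells + NanoLuc/prosubstrate dispensed (600 cells/well) → 5 h at 37 C/5% CO2 → compounds in DMSO transferred → 40 h incubation at 37 C, luminescence read at 0, 8, 16, 24, 32, 40 h.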

[7] = qHTS RealTime-Glo MT Cell Viability Assay in HEK293 cells - 24 hour (AID 1224886); also: top concentration of the series differs between compounds; nearly all actives have a fitted effect of over 50% in size
Outline: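 Tox21 10K qHTS, HEK293, 600 cells/well, RealTime-Glo reagent co-dispensed with cells; 5 h preincubation, compound by pintool, 37 C, luminescence at 0–40 h.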

[8] = qHTS RealTime-Glo MT Cell Viability Assay in HEK293 cells - 8 hour (AID 1224887); also: top concentration of the series differs between compounds; nearly all actives have a fitted effect of over 50% in size
Outline: as §1

[9] = A CellTox Green Cytotoxicity Assay to monitor cytotoxicity in HEK293 cells - 16 hour (AID 1224888); also: nearly all actives have a fitted effect of over 35% in size
Outline: as §2

[10] = qHTS RealTime-Glo MT Cell Viability Assay in HepG2 cells - 0 hour (AID 1224889); also: nearly all actives have a fitted effect of over 50% in size
Outline: as §4

[11] = A CellTox Green Cytotoxicity Assay to monitor cytotoxicity in HepG2 cells - 8 hour (AID 1224890); also: nearly all actives have a fitted effect of over 45% in size
Outline: as §3

[12] = qHTS assay to identify small molecule antagonists of the estrogen receptor alpha (ER-alpha) signaling pathway using the BG1 cell line in the presence of 0.1 nM 17-beta-estradiol - cell viability counter screen (AID 1259241); also: nearly all actives have a fitted effect of over 40% in size
Outline: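 The cell line endogenously expresses full-length ER-alpha and carries four EREs driving luciferase. Cells are cultured 5 days hormone-free, treated 22 hr with compounds and 0.1 nM estradiol, then viability is read by fluorescence.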

[13] = qHTS assay to identify small molecule antagonists of the androgen receptor (AR) signaling pathway using the MDA cell line in the presence of 0.5 nM R1881 - cell viability counter screen (AID 1259242); also: nearly all actives have a fitted effect of over 45% in size
Outline: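 Cells seeded at 3,000/well and allowed 5 hr at 37C, 0% CO2 before compound transfer and R1881 (0.5 nM final) addition; 16 hr later, live-cell protease fluorescence indicated cytotoxicity.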

[14] = biological target: Androgen receptor (Homo sapiens) (UniProt P10275); experiment: qHTS assay to identify small molecule antagonists of the androgen receptor (AR) signaling pathway using the MDA cell line in the presence of 0.5 nM R1881 (AID 1259243); also: nearly all actives have a fitted effect of over 50% in size
Outline: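 Luminescence from an AR/GR-responsive MMTV-luciferase construct in MDA-kb2 breast carcinoma cells, read 30 min after ONE-Glo, following 16 hr co-treatment with compounds and 0.5 nM R1881.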

[15] = qHTS assay to identify small molecule HDAC inhibitors (AID 1259364);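 also: wild-type HCT-116 cells with endogenous class I/II HDAC activity; top concentration of the series differs between compounds; nearly all actives have a fitted effect of over 45% in size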
Outline: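 HCT-116 wt cells, 1,500/well, overnight attach. Compounds (DMSO) 2 h, 37 °C. HDAC-Glo I/II, 30 min RT. Luminescence.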

[16] = qHTS assay to identify small molecule HDAC inhibitors - cell viability counter screen (AID 1259365)
Outline: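 Viability readout: CellTiter-Glo luminescence. Wild-type HCT-116 cells, 2hr compound treatment following overnight attachment at 37 C.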

[17] = qHTS assay to identify small molecule agonists of the sonic hedgehog signaling (Shh) pathway - cell viability counter screen (AID 1259366); also: nearly all actives have a fitted effect of over 50% in size
Outline: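 Viability measured fluorometrically (CellTiter-Fluor, 1hr, 37C) in 3T3 Gli1-Luc reporter cells after 23hr compound exposure within a 24hr incubation at 37C/5% CO2.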

[18] = qHTS assay to identify small molecule antagonists of the sonic hedgehog signaling (Shh) pathway - cell viability counter screen (AID 1259367); also: nearly all actives have a fitted effect of over 55% in size
Outline: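 Tox21 library chemicals were tested on a Gli1-Luc NIH/3T3 clone (2,000 cells/well) stimulated by conditioned medium; viability was quantified as fluorescence from CellTiter-Fluor reagent added at 23 hr.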

[19] = biological target: Estrogen receptor (Homo sapiens) (UniProt P03372); experiment: qHTS assay to identify small molecule antagonists of the estrogen receptor alpha (ER-alpha) signaling pathway using the BG1 cell line in the presence of 0.1 nM 17-beta-estradiol (AID 1259244); also: nearly all actives have a fitted effect of over 50% in size
Outline: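 Luciferase signal from VM7Luc4E2 ERE-reporter cells, co-dosed with test compound and 0.1 nM final 17beta-estradiol for 22 h, read with ONE-Glo.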

[20] = qHTS assay to identify small molecule phospholipidosis (PLD) inducers (AID 1259344; active = well fitted curve in the direction sought with a large enough effect; an effect the other way counts as inactive or inconclusive)
Outline: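 Image-based: LipidTOX Red pit count/intensity per well and per cell; HepG2, 24 h compound at 37 C, PFA fixation, Hoechst counterstain.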

Measured: Potency

Estrogen receptor (Homo sapiens), sequence (P03372 whole entry, looked up): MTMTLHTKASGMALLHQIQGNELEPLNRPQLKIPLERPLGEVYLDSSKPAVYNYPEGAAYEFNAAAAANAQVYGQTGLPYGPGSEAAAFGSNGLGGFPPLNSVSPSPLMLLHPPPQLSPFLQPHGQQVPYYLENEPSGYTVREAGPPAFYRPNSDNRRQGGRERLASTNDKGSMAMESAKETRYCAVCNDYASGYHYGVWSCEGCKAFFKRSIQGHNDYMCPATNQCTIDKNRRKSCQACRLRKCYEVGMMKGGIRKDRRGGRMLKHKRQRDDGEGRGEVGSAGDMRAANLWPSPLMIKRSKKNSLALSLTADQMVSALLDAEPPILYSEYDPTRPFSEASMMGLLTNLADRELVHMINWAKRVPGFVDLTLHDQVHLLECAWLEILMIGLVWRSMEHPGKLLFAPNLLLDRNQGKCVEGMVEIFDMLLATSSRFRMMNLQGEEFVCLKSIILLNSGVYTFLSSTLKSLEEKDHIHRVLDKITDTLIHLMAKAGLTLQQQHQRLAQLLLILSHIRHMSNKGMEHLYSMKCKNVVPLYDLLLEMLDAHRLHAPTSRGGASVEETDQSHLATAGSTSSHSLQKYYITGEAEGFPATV
Androgen receptor (Homo sapiens), sequence (P10275 whole entry, looked up): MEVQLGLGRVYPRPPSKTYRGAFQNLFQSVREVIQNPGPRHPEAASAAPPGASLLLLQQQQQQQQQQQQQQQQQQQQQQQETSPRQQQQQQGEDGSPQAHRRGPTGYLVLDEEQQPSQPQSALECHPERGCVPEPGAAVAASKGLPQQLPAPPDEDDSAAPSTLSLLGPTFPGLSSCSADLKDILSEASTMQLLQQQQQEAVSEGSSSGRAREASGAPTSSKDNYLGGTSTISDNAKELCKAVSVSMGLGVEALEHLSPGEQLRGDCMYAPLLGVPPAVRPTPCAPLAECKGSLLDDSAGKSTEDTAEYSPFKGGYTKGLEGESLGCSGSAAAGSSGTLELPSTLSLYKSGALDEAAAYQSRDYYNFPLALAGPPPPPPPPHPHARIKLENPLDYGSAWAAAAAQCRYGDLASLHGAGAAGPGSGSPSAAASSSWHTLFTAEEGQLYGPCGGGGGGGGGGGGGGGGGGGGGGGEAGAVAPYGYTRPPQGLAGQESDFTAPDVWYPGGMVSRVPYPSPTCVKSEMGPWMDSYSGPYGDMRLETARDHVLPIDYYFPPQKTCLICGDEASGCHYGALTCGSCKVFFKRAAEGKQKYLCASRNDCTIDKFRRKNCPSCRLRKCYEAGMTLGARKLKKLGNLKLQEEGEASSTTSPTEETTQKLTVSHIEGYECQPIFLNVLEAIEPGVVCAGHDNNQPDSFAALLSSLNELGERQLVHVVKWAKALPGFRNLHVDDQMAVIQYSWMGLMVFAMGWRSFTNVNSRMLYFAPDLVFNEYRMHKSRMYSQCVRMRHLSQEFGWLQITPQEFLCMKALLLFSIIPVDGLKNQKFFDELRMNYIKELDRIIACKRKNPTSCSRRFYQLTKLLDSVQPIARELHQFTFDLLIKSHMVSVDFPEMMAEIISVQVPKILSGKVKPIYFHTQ

O=C(O)c1cc(Br)c(O)c(Br)c1
not listed: [19] | [20]
inactive: all other assays above

On1nnc2ccccc21
not listed: [14] | [20]
inactive: all other assays above

NNc1nnc(NN)c2ccccc12
not listed: [14]
inactive: all other assays above

CC(C)NCC(O)COc1ccc(COCCOC(C)C)cc1 (stereo not given)
inactive: all assays above

CO[C@@H]1[C@@H](OC(N)=O)[C@@H](O)[C@H](Oc2ccc3c(O)c(NC(=O)c4ccc(O)c(CC=C(C)C)c4)c(=O)oc3c2C)OC1(C)C
not listed: [14]
inactive: all other assays above

BrCCCCCBr
not listed: [14] | [20]
inactive: all other assays above

CC1=CCC(C(C)C)=CC1
not listed: [14] | [20]
inactive: all other assays above
